# Hits are enriched below; roughly 7% of the tested compounds scored in any of these assays.
# KAT2A inh: qHTS Assay for Inhibitors of GCN5L2; Histone acetyltransferase KAT2A (Homo sapiens), Q92830; GCN5L2 HAT assay, ThioGlo1 CoA-SH fluorescence; Potency, µM (doses to about 58.9 µM), without a hit: at the top dose activity change, negative = inhibition, usual class: inhibitors; 390,000 tested, 0.21% active; note: potency is the fitted concentration of half-maximal effect; % is set by controls: 0 for no effect and ±100 for the full control effect
#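 ThioGlo1-coupled HAT assay: 20nM GCN5L2, 70uM acetyl-CoA, 75uM H3(1-25) peptide, pH 7.5. Fluorescence read at 340/540nm at start and after 20 min at room temperature.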
# PI5P4Ka inh: qHTS for Inhibitors of phosphatidylinositol 5-phosphate 4-kinase (PI5P4K); Phosphatidylinositol 5-phosphate 4-kinase type-2 alpha (Homo sapiens), P48426; PI5P4Kalpha enzyme, ADP-Glo luminescence, 60 min; stronger effect = lower value; max response, %; 330,000 tested, 1.2% active; AID 652105, 2013; active = max response of -50% or lower; inconclusive = between -30% and -50%; inactive = -30% or higher; note: value at the top dose of about 77 µM; % is set by controls: 0 for no effect and ±100 for the full control effect
#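 Single end-point luminescence (ADP-Glo) quantified ADP from PI5P4Kalpha turnover; ATP 5 microM final, 1 h at RT, 0.1% CHAPS and 0.28 mM EGTA in HEPES pH 7.4.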
# BAZ2B block: qHTS Assay for Inhibitors of BAZ2B | Bromodomain adjacent to zinc finger domain protein 2B (Homo sapiens), Q9UIF8 | AlphaScreen BAZ2B-H3K14Ac peptide displacement | Potency, µM (top dose mostly 114 µM), for inactives: top-dose activity change, negative = inhibition, hits mostly inhibitors | 360,000 tested, 4.4% active | AID 504333, 2011; note: potency is the fitted concentration of half-maximal effect; % is set by controls: 0 for no effect and ±100 for the full control effect; nearly all actives have a fitted effect of over 60% in size
#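 Protein-peptide AlphaScreen: BAZ2B 50 nM, b-H3K14Ac 50 nM, 1x PBS pH 7.4 + 0.01% Tween-20. Preincubation 30 min RT; cpd 30 min RT (top 110 uM); beads 20 min RT, light-protected.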
# PLK1 PBD block: qHTS for Inhibitors of PLK1-PDB (polo-like kinase 1 - polo-box domain): Primary Screen. 360,000 tested, 2.8% active. Plk1 PBD binding of FITC phosphopeptide, fluorescence polarization. Potency, µM, for the others: max response, negative = inhibition, usual class: inhibitors; note: potency is the fitted concentration of half-maximal effect; series mostly up to about 57 µM; % is set by controls: 0 for no effect and ±100 for the full control effect; nearly all actives have a fitted effect of over 65% in size
# HP1b binding inh: HTS for Inhibitors of HP1-beta Chromodomain Interactions with Methylated Histone Tails | AlphaScreen HP1-beta / biotin-H3K9me3 peptide binding | 390,000 tested, 0.56% active | Potency, µM (doses to about 114 µM), for inactives: at the top dose activity change, negative = inhibition, hits mostly inhibitors; note: potency is the fitted concentration of half-maximal effect; nearly all actives have a fitted effect of over 70% in size
#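 Compound inhibition of the preformed complex between 50 nM HP1-beta and 50 nM biotinylated H3K9me3 peptide was read by AlphaScreen. Buffer was PBS pH 7.4 with 0.01% Tween-20. Incubations ran 30 min at room temperature, with 10 ug/mL donor/acceptor beads.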
# JMJD2A Tudor inh: qHTS Assay for Inhibitors of JMJD2A-Tudor Domain | Lysine-specific demethylase 4A (Homo sapiens), O75164 | AlphaScreen JMJD2A-Tudor / H3K4me3 peptide binding | Potency, µM (series often up to 114 µM), inactives show at the highest dose activity change, negative = inhibition, most hits filed as inhibitors | 390,000 tested, 4.4% active | AID 504339, 2011; note: potency is the fitted concentration of half-maximal effect; % is set by controls: 0 for no effect and ±100 for the full control effect; nearly all actives have a fitted effect of over 50% in size
# Target sequence (O75164 whole entry, looked up, the tested form may be a part): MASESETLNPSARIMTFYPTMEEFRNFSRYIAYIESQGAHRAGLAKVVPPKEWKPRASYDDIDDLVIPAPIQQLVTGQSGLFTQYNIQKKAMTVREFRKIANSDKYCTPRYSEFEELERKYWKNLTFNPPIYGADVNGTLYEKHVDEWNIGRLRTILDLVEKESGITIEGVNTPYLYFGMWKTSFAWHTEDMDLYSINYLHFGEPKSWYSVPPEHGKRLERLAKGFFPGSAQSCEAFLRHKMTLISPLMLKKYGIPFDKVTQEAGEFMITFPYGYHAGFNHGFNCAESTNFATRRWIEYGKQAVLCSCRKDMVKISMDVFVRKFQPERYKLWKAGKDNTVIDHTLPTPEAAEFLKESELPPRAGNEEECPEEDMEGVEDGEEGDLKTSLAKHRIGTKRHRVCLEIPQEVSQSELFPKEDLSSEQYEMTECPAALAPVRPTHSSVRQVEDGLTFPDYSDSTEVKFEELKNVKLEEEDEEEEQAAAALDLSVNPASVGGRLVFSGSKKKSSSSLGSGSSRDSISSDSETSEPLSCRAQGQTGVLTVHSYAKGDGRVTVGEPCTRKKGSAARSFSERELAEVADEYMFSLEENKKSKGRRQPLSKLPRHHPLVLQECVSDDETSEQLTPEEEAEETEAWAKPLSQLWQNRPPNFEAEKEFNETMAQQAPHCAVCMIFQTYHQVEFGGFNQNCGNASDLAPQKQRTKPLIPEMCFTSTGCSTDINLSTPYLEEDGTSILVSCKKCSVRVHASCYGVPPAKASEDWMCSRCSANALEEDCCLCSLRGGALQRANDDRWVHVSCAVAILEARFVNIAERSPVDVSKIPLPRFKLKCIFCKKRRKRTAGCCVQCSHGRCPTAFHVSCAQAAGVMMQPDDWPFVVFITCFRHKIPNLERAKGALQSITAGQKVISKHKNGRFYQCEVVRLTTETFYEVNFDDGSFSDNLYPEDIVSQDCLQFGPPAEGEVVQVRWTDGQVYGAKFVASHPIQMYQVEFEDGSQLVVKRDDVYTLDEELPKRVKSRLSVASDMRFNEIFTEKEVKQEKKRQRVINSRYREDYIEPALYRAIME
# * marks the source's active call; other numbers are inactive results; u = inconclusive; x = no result shown; [ ] = remark or other dose. Unless noted, calls come from the whole dose curve; as a rule, active = well fitted curve in the direction sought with a large enough effect; inconclusive = small, poorly fitted or top-dose-only effect, or another doubt; inactive = no such curve, though single readings can be large; an effect the other way counts as inactive or inconclusive.
SMILES,KAT2A inh,PI5P4Ka inh,BAZ2B block,PLK1 PBD block,HP1b binding inh,JMJD2A Tudor inh
Cc1ccc(-c2n[nH]c(=S)n2C)cc1Cl,7.1%,-7.2,0.1%,u,-32.5%,3.16µM*
NC(=S)NN=Cc1nccc2ccccc12,x,-9.5,x,-14.9%,-5.6%[57 µM],17.8µM*
CC(C)(C)NC(=O)CC1C[C@H](C(=O)N2CCCCC2)[C@@]2(CCc3ccccc3)c3[nH]c4ccccc4c3CCN2C1=O (some centres not stated),-2.8%,3.5,x,-5.6%,37.3%,-12.3%
CC(C(=O)O)n1ncc2ccccc2c1=O (configuration not stated),-3.0%,-16.7,-18.9%,10.6µM*,5.6%,-15.4%[11.4 µM]
CCOC(=O)COc1ccc([N+](=O)[O-])cc1-c1ccnc2cc(-c3ccc(Cl)cc3)nn12,1.3%,x,-13.2%,x,8.1%,-9.7%
CCOC(=O)c1ccc(NC(=O)c2cccc(C)c2[N+](=O)[O-])cc1,-15.8%,0.5,-12.6%,-10.5%,-11.1%,-25.4%
Cc1onc(-c2c(F)cccc2Cl)c1C(=O)NCc1ccco1,-5.9%,0.9,-30.3%,-1.3%,30.6%,5.2%
CCOC(=O)C1=CCN(S(=O)(=O)c2ccccc2C)C1c1ccc(Cl)c(Cl)c1 (configuration not stated),x,11.7,x,7.8%,x,x
O=C(COC(=O)C12CC3CC(CC(O)(C3)C1)C2)Nc1cccc(Br)c1,-1.7%,-1.8,4.4%,-2.4%,6.2%,-13.8%
COc1ccc(CN2CCc3c(c(=O)n4ncc(C(=O)N5CCN(c6ccc(F)cc6)CC5)c4n3C)C2)cc1,-8.4%,x,79.4µM*,x,25.7%[57 µM],-11.2%
Cc1c(Cl)cccc1NC(=O)CNS(=O)(=O)c1cccs1,-1.4%,x,1.8%,x,29.5%[57 µM],-0.6%
N#Cc1c(NC(=O)Cn2nc(C(F)(F)F)c3c2CCCC3)sc2c1CCC2,-5.2%,u,79.4µM*,2.99µM*,31.6µM*,u
Cc1cc(C)cc(NC(=O)CN2CCc3ccccc3C2)c1,-13.0%,2.9,31.6µM*,-5.3%,-44.5%,39.8µM*
O=C(Nc1ccc(F)cc1)c1nc2c(nnn2Cc2cccc3ccccc23)c(=O)[nH]1,-21.8%,-3.7,u,23.8µM*,39.8%,-13.4%
Cc1cc2c(s1)c1cnn(Cc3cc(F)ccc3C)c(=O)c1n2C,x,x,x,x,x,-5.5%
Cc1ccc(S(=O)(=O)N2[C@@H](c3ccc(F)cc3)C(C(=O)O)=CC[C@H]2c2ccc(Cl)cc2)cc1,-5.4%,-12.1,4.6%,u,16.4%,-18.3%
O=C(N/N=C/c1cccc(C(F)(F)F)c1)c1cc2c(s1)-c1ccccc1CC2,u,-0.6,7.7%,-2.9%,63.2%,21.5%
O=C(Cn1cc(S(=O)(=O)Cc2ccccc2Cl)c2ccccc21)Nc1ccc(F)cc1F,-9.8%,x,3.6%,x,12.7%,-8.6%
O=C(O)C1CCN(C(=O)CSc2nc3ccccc3s2)CC1,2.8%,-18.3,-13.9%,23.8µM*,4.2%,-18.0%[11.4 µM]
CN(CCOc1ccccc1)S(=O)(=O)c1ccccc1C#N,-5.2%,-1.7,5.2%,-6.0%,58.5%,9.1%
CC(=O)c1ccc(C(=O)N2CCCC(CO)(Cc3ccccc3C)C2)s1 (configuration not stated),u,-2.1,-37.5%,-3.2%,8.5%,-15.1%
Cc1ccc(C(=O)NCC2CCCO2)cc1N1CCCC1=O (configuration not stated),32.4%,-21.6,-0.6%,26.7µM*,-7.0%,-11.5%[11.4 µM]
COc1cc(C)ccc1OCCCCNCc1ccccc1,1.1%,7.7,u,-7.8%,-34.1%,17.8µM*
COc1cccc(-n2c(-c3cccc(S(=O)(=O)N(C)C)c3)n[nH]c2=S)c1,-3.4%,-9.1,x,4.5%,13.8%,8.91µM*
Cc1cc(C)c(C(=O)OCC(=O)NC(=O)c2ccccc2)c(C)c1,1.4%,5.9,-1.3%,-2.6%,31.0%,-8.9%
SMILES,KAT2A inh,PI5P4Ka inh,BAZ2B block,PLK1 PBD block,HP1b binding inh,JMJD2A Tudor inh
CN(C)c1ccc(C(CNC(=O)c2ccccc2Cl)N2CCCC2)cc1 (configuration not stated),28.3%,x,-27.5%,x,-3.1%,-23.5%
O=C(O)c1cc(-c2ccc(/C=N/NC(=S)Nc3ccccc3)o2)ccc1Cl,-6.7%,-71.5*,u,u,-7.5%,-30.1%
COc1ccccc1N1CCN(/N=C/c2ccc(Cl)c([N+](=O)[O-])c2)CC1,-14.0%,5.1,17.8µM*,-12.9%,u,u
CC1(C)CC(=O)C(Sc2ccccc2C(=O)O)=C(O)C1,-2.1%,-15.8,-7.6%,-17.6%,9.1%,25.1µM*
Cc1ccc(S(=O)(=O)c2cnc(SCC(=O)Nc3cc(C)cc(C)c3)nc2N)cc1,-10.8%,x,-3.0%,x,15.5%,-8.9%
S=c1[nH]nc(-c2cc(-c3ccccc3)n[nH]2)n1/N=C/c1ccc(Cl)c(Cl)c1,-28.7%,-19.7,44.7µM*,u,128.7%,50.1µM*
COc1cc(C#Cc2c(-c3cncn3C)n(C)c3ccc(-c4ccc(CN5CCOCC5)cc4)cc23)cc(OC)c1,-4.1%,0.8,x,1.0%,4.3%,8.91µM*
COc1ccc(C=C(c2nc3ccccc3s2)c2nc3ccccc3s2)cc1O,-11.8%,2.7,u,-0.5%,u,u
O=C(NCc1ccccn1)C1(C(F)(F)F)C/C(=C\Cc2ccccc2)CCCO1 (configuration not stated),x,x,x,x,-11.7%,31.6µM*
CCOC(=O)c1ccc(NC(=O)c2ccccc2[N+](=O)[O-])cc1,-9.3%,-7.7,-21.3%,29.9µM*,u,-32.3%[57.1 µM]
CCOc1ccccc1C(=O)Nc1ccccc1C(N)=O,-7.8%,x,13.4%,-13.8%,17.5%,-11.5%
COc1cc(C=O)ccc1Oc1nc(Nc2ccc(F)cc2F)nc(N2CCOCC2)n1,-8.1%,-15.0,u,21.2µM*,-21.2%,-15.8%[11.4 µM]
Cc1ccccc1C(=O)Nc1sc(C)c(C)c1C(=O)c1ccccc1,-10.4%,1.3,u,21.2µM*,u,u
C[N+]1(CC(=O)OCCCC2CCCCC2)CCCC1,-0.3%,-8.7,-24.6%,29.9µM*,u,u

# Bioassay records (PubChem)
